Assay results reported in PubChem BioAssay (NCATS).
Where “and” joins values, the source holds several entries; their conditions need not be identical. Identical values can stand only once. Inconclusive results are not listed. Where a call stands in place of a potency, no number is given. A number with no mark means an inactive call. Calls of active or inactive are those of the source. The call rests on the fitted dose curve; in most records, active means well fitted curve in the direction sought with a large enough effect; inconclusive means small, poorly fitted or top-dose-only effect, or another doubt; inactive means no such curve, though single readings can be large; an effect the other way counts as inactive or inconclusive.

How the values were obtained:
[1] = P-glycoprotein substrates identified in KB-8-5-11 adenocarcinoma cell line, qHTS therapeutic library screen (AID 1346987); further: nearly all actives have a fitted effect of over 65% in size
In short: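 KB-8-5-11, a colchicine-selected P-gp-overexpressing KB-3-1 subline, was grown without colchicine for the assay. Cells were seeded at 500 cells/well, dosed in concentration-response and incubated 72 h at 37 degree C, 5% CO2. Viability was read by CellTiter-Glo luminescence.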

[2] = NS1 protein of Zika virus - qHTS assay to identify small molecule inhibitors in human HEK 293 cells (AID 1347053); further: nearly all actives have a fitted effect of over 55% in size
In short: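 HEK 293; 20 h pre-culture, 37 C/5% CO2; cpd 1 h pre-infection; ZIKV MR766, MOI = 0.5, 24 h, 37 C; TR-FRET NS1 readout (two anti-NS1 Abs); norm. to no-virus vs infected.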

[3] = qHTS of pediatric cancer cell lines to identify multiple opportunities for drug repurposing: Primary screen for TC32 cells (AID 1347089); further: nearly all actives have a fitted effect of over 60% in size
In short: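 Luminescent ATP read-out (CellTiter-Glo) of metabolically active TC32 cells after 48 h exposure. Concentration-response curves came from 11-point (MIPE, 0.78 nM–46 µM) or 8-point (NPC, 0.59 nM–46 µM) primary titrations; follow-up used 11 points.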

[4] = qHTS of pediatric cancer cell lines to identify multiple opportunities for drug repurposing: Primary screen for DAOY cells (AID 1347090); further: nearly all actives have a fitted effect of over 55% in size; on activity change, negative = cytotoxic: series mostly up to about 46 µM
In short: (§1)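 Viability measured as metabolically active cells via CellTiter-Glo luminescence following 48 hours of compound exposure, 11-point dilutions in confirmatory testing. 500-1,000 cells/well plated 5 hours before dosing; controls were DMSO and 2.3 µM bortezomib.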

[5] = qHTS of pediatric cancer cell lines to identify multiple opportunities for drug repurposing: Primary screen for A673 cells (AID 1347092); further: nearly all actives have a fitted effect of over 45% in size
In short: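 Cell viability of A673 measured by CellTiter-Glo ATP luminescence after 48 hours compound exposure. Dilution series spanned 0.78 nM to 46 µM (MIPE, 11-point) or 0.59 nM to 46 µM (NPC, 8-point); bortezomib 2.3 uM positive control.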

[6] = qHTS of pediatric cancer cell lines to identify multiple opportunities for drug repurposing: Primary screen for SK-N-MC cells (AID 1347093); on activity change, negative = cytotoxic: series mostly up to about 46 µM
In short: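 Metabolically active cells were quantified by ATP-dependent luminescence (CellTiter-Glo, 15 min at room temperature) following 48 h treatment. Cells had been plated at 500-1,000 per well and settled for 5 h beforehand.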

[7] = qHTS of pediatric cancer cell lines to identify multiple opportunities for drug repurposing: Primary screen for BT-37 cells (AID 1347094); on activity change, negative = cytotoxic: series mostly up to about 57 µM
In short: (§2)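 Cells plated at 500-1,000/well in growth medium, compounds added after 5 h. MIPE tested at 11 points (from 0.78 nM), NPC at 8 points (from 0.59 nM). CellTiter-Glo luminescence after 48 h; concentration-response curves from primary screen.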

[8] = qHTS of pediatric cancer cell lines to identify multiple opportunities for drug repurposing: Primary screen for NB-EBc1 cells (AID 1347095)
In short: as §2

[9] = qHTS of pediatric cancer cell lines to identify multiple opportunities for drug repurposing: Primary screen for U-2 OS cells (AID 1347096); further: nearly all actives have a fitted effect of over 50% in size
In short: (§3)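 Viability after 48 h compound treatment at 37C, 500-1,000 cells/well, read as ATP luminescence with CellTiter-Glo. Primary screens used 11-point (MIPE, 0.78 nM-46 µM) or 8-point (NPC, 0.59 nM-46 µM) final concentrations; follow-up screens used 11-point dilutions.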

[10] = qHTS of pediatric cancer cell lines to identify multiple opportunities for drug repurposing: Primary screen for Saos-2 cells (AID 1347097); further: nearly all actives have a fitted effect of over 40% in size
In short: as §2

[11] = qHTS of pediatric cancer cell lines to identify multiple opportunities for drug repurposing: Primary screen for SK-N-SH cells (AID 1347098); further: nearly all actives have a fitted effect of over 65% in size;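 on activity change, negative = cytotoxic: DMSO served as neutral control and bortezomib at 2.3 µM as positive control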
In short: (§4)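 Cells (500-1,000/well) rested 5 h, then received compounds for 48 h; metabolically active cells were measured by CellTiter-Glo luminescence. Final concentrations spanned up to 46 µM (MIPE, 11-point) or 0.59 nM-46 µM (NPC, 8-point) in primary screens, 11-point in follow-ups.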

[12] = qHTS of pediatric cancer cell lines to identify multiple opportunities for drug repurposing: Primary screen for NB1643 cells (AID 1347099); further: nearly all actives have a fitted effect of over 50% in size
In short: as §2

[13] = qHTS of pediatric cancer cell lines to identify multiple opportunities for drug repurposing: Primary screen for LAN-5 cells (AID 1347100)
In short: as §3

[14] = qHTS of pediatric cancer cell lines to identify multiple opportunities for drug repurposing: Primary screen for BT-12 cells (AID 1347101); further: nearly all actives have a fitted effect of over 25% in size
In short: as §4

[15] = qHTS of pediatric cancer cell lines to identify multiple opportunities for drug repurposing: Primary screen for Rh18 cells (AID 1347102); further: nearly all actives have a fitted effect of over 65% in size
In short: as §3

[16] = qHTS of pediatric cancer cell lines to identify multiple opportunities for drug repurposing: Primary screen for SJ-GBM2 cells (AID 1347091)
In short: as §1
Potency means the concentration at half of the fitted maximal effect.

SMILES | Potency [1] | Potency [2] | Potency [3] | Potency [4] | Potency [5] | Potency [6] | Potency [7] | Potency [8] | Potency [9] | Potency [10] | Potency [11] | Potency [12] | Potency [13] | Potency [14] | Potency [15] | Potency [16] | activity change, negative = cytotoxic [9]
c1coc(CNc2ncnc3nc[nH]c23)c1 | inactive | inactive | inactive | inactive | inactive | inactive | inactive | inactive | inactive | inactive | inactive | inactive | inactive | inactive | inactive | – | –
NC[C@H]1O[C@H](O[C@H]2[C@@H](O)[C@@H](O[C@H]3O[C@H](CO)[C@@H](O)[C@H](N)[C@@H]3O)[C@H](N)C[C@@H]2N)[C@H](N)C[C@H]1O | inactive | inactive | inactive | inactive | inactive | inactive | inactive | inactive | inactive | inactive | inactive | inactive | inactive | inactive | inactive | – | –
Cc1cnc(Nc2ccc(N3CCN(C)CC3)cc2)nc1Nc1cccc(S(=O)(=O)NC(C)(C)C)c1 | 11.8 µM (active) and 7.31 µM (active) | 16600 nM (active) | 10400 nM (active) | 14800 nM (active) | 1180 nM (active) | 1050 nM (active) | 21700 nM (active) | – | inactive | 4690 nM (active) | 3040 nM (active) | 3720 nM (active) | 743 nM (active) | 21700 nM (active) | 3320 nM (active) | – | –
Cc1onc(-c2ccccc2)c1C(=O)N[C@@H]1C(=O)N2[C@@H](C(=O)O)C(C)(C)S[C@@H]12 | inactive | inactive | inactive | inactive | inactive | inactive | inactive | – | inactive | inactive | inactive | inactive | inactive | inactive | inactive | – | –
N#CC(=C(N)Sc1ccc(N)cc1)c1ccccc1C(F)(F)F | inactive | inactive | inactive | inactive | inactive | – | – | – | inactive | – | 4820 nM (active) | inactive | – | – | inactive | inactive | –
CS[C@H]1SC[C@@H]2C(=O)N(C)[C@H](C(C)C)C(=O)OC[C@H](NC(=O)c3cnc4ccccc4n3)C(=O)N[C@H](C)C(=O)N(C)[C@@H]1C(=O)N(C)[C@H](C(C)C)C(=O)OC[C@H](NC(=O)c1cnc3ccccc3n1)C(=O)N[C@H](C)C(=O)N2C | 590 nM (active) | 16.6 nM (active) | 9.3 nM (active) | 7.4 nM (active) | 2.3 nM (active) | 1.3 nM (active) | 1.7 nM (active) | inactive | 9.3 nM (active) | 41.8 nM (active) | 4.8 nM (active) | inactive | inactive | 5.4 nM (active) | – | – | –
CCC(C=C[C@@H]1OC(=O)C=C[C@H]1C)=C[C@H](C)CC=CC(C)=C[C@@H](C)C(=O)[C@@H](C)[C@H](O)[C@@H](C)CC(C)=CC(=O)O | 196 nM (active) | 124 nM (active) | 77.7 nM (active) | 78.2 nM (active) | 24.7 nM (active) | 24.7 nM (active) | 10.2 nM (active) | 24.7 nM (active) | – | – | 40.3 nM (active) | 27.7 nM (active) | – | 32.2 nM (active) | – | – | 13.2% [at 1.86 µM]
CC(C)C[C@H](NC(=O)CNC(=O)c1cc(Cl)ccc1Cl)B1OC(=O)CC(CC(=O)O)(C(=O)O)O1 (some centres not stated) | 935 nM (active) | 209 nM (active) | 2940 nM (active) | 148 nM (active) | 11.8 nM (active) | 83.3 nM (active) | 344 nM (active) | 469 nM (active) | 743 nM (active) | – | 215 nM (active) | 372 nM (active) | 118 nM (active) | 217 nM (active) | 209 nM (active) | – | –
COc1cc(C=CC(=O)CC(=O)C=Cc2ccc(O)c(OC)c2)ccc1O | 48100 nM (active) | 19100 nM (active) | 33900 nM (active) | 21500 nM (active) | 6790 nM (active) | 5400 nM (active) | 31400 nM (active) | 38200 nM (active) | – | 30300 nM (active) | – | 12100 nM (active) | 9590 nM (active) | 44400 nM (active) | 38200 nM (active) | – | –
C[C@]12CC[C@@H]3c4ccc(O)cc4CC[C@H]3[C@H]1CC[C@H]2O | 7430 nM (active) | inactive | inactive | 18700 nM (active) | 2960 nM (active) | 10500 nM (active) | 27300 nM (active) | 9350 nM (active) | – | 16600 nM (active) | – | 4180 nM (active) | 9350 nM (active) | – | – | – | –
C[C@]12C=CC(=O)N[C@@H]1CC[C@H]1[C@H]3CC[C@@H](C(=O)Nc4cc(C(F)(F)F)ccc4C(F)(F)F)[C@@]3(C)CC[C@@H]12 | inactive | inactive | inactive | inactive | – | inactive | inactive | – | inactive | 16600 nM (active) | inactive | – | inactive | inactive | inactive | 14800 nM (active) | –
CON=C(C(=O)N[C@@H]1C(=O)N2C(C(=O)O)=C(Cn3ccc(=N)n3CCO)CS[C@H]12)c1csc(N)n1 | inactive | inactive | inactive | inactive | inactive | – | – | inactive | inactive | inactive | – | – | inactive | inactive | inactive | inactive | –
